# Measurements as given in PubChem BioAssay AID1240 (Sanford-Burnham Center for Chemical Genomics, 2008).
# In all, about 50,000 compounds went through this assay and about 800 (1.6%) showed an effect of 50% or more. The sample as a whole holds a higher share of strong results than the screen did.
# Target: Bcl-2-like protein 10 (Homo sapiens) (UniProt Q9HD36)
# Assay: Phenotype converters, Bcl-B/TR3 peptide binding displacement, primary biochemical FP (AID 1240);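 note: 0% = Bcl-B with tracer peptide and DMSO and 100% = tracer peptide lacking Bcl-B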
# Settings: GST-Bcl-B / FITC-TR3 peptide fluorescence polarization; stronger effect = higher value; compound at 3.75 mg/L
# Chain of Bcl-2-like protein 10 (Homo sapiens) (Q9HD36 whole entry, looked up): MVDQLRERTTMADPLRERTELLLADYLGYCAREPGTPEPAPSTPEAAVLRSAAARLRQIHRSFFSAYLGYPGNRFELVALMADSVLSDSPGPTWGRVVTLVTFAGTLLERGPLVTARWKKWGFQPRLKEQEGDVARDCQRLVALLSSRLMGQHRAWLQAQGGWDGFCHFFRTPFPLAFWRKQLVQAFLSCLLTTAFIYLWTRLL
row,Compound,displacement
1,CCOc1cc(/C=N/n2cnnc2)ccc1OCCOc1ccc(Br)cc1,19.3%
2,O=C1c2ccccc2-c2onc3c(N4CCN(c5ccccc5)CC4)ccc1c23,-8.2%
3,C/C(=N/NC(=O)COc1ccc(C)cc1)c1ccc([N+](=O)[O-])cc1,1.6%
4,O=C(/C=C/c1cccc([N+](=O)[O-])c1)Nc1ccc(-c2nc3ncccc3o2)cc1,45.3%
5,CCOC(=O)C1=C(c2ccccc2)N=c2s/c(=C\c3ccc(O)c(OC)c3)c(=O)n2C1c1ccccc1OC (stereo not given),43.3%
6,COc1ccccc1NC(=O)c1cccc2c(Br)cccc12,-5.4%
7,COc1ccc(/C=C2\SC(N3CCCC3)=NC2=O)c(OC)c1,-18.5%
8,Cc1ccc(S(=O)(=O)Oc2cccc(/C=c3/sc4nc5ccccc5n4c3=O)c2)cc1,-0.5%
9,COc1ccc(OC)c(/C=C2/SC(=O)N(CNc3ccc(Br)cc3C)C2=O)c1,90.9%
10,CC(C(=O)NN)C1=NC(C)(C)Cc2ccccc21 (stereo not given),-17.7%
11,COc1cc2c(C)nc3c(c(C)nn3C)c2cc1OC,-1.5%
12,CCN1C(=O)c2cccc3c(NC(=O)c4cccs4)ccc1c23,-29.9%
13,O=C1S/C(=C/c2ccc(-c3cccc([N+](=O)[O-])c3)o2)C(=O)N1c1ccccc1,111%
14,CCOC(=O)C1=C(C)N=c2s/c(=C\c3cccc([N+](=O)[O-])c3)c(=O)n2C1c1ccccc1F (stereo not given),138%
15,CCOc1ccc(N2COc3ccc4ccccc4c3C2)cc1,9.1%
16,CCN1C(=O)c2cccc3c(S(=O)(=O)N(C)C)ccc1c23,6.6%
17,Cc1[nH]c(=O)c(C(=O)/C=C/c2ccccc2Cl)c2c1CCCC2,11%
18,Cc1cc(C(=O)O)ccc1-n1c(C)ccc1C,81.4%
19,O=[N+]([O-])c1ccc(-c2ccc(/C=C/c3ccc4ccccc4n3)o2)cc1,14.8%
20,C=COCCNC(=O)C(=O)Nc1ccc(F)cc1,5%
21,C=CCOc1ccc(Cl)cc1/C=C1/SC(=S)NC1=O,-2.6%
22,CCOC(=O)c1cccc(NC(=O)COc2ccc([N+](=O)[O-])cc2)c1,8.1%
23,CCOc1cc(/C=C2/SC(=S)N(C)C2=O)ccc1OC(=O)c1ccc(F)cc1,13.6%
24,CC(=O)Nc1ccc2sc(C)nc2c1,12.9%
25,COC(=O)C1=C(C)N(C)C(=O)/C1=C\c1ccc(C(=O)OC)cc1,16.4%

row,Compound,displacement
1,CCOC(=O)C1=C(C)N=C2SCCN2C1c1ccccc1 (stereo not given),-10.4%
2,O=C(Nc1cc(-c2nc3ccccc3s2)ccc1Cl)c1ccc([N+](=O)[O-])cc1,90.8%
3,COC(=O)C1=C(C)N(c2ccccc2F)C(=O)/C1=C\c1ccc(F)cc1,2.3%
4,CCOC(=O)C1=C(C)N=c2s/c(=C\c3ccccc3F)c(=O)n2C1c1ccc(OC)c(OC)c1 (stereo not given),6.3%
5,CC(C)c1ccc(N2C(=O)NC(=O)/C(=C/c3ccccc3O)C2=O)cc1,0.6%
6,COc1ccc(OC(C)C(=O)Nc2ccc(N(C)C)cc2)cc1 (stereo not given),9.1%
7,CCCNc1nc(OCC(F)(F)F)nc(OCC(F)(F)F)n1,12.4%
8,COc1ccc(-c2nc3ccccc3o2)cc1NC(=O)c1ccc(Br)o1,63%
9,O=C(c1ccc(N2CCN(C(=O)c3ccccc3F)CC2)cc1)c1cccc(F)c1,-53.4%
10,COc1cc(/C=C2/SC(=S)NC2=O)ccc1OCc1ccc(I)cc1,-8.4%
11,COc1ccc(-c2ccc(/C=C3/C(=O)NC(=O)N(c4ccc(C)cc4)C3=O)o2)c([N+](=O)[O-])c1,83.5%
12,O=C(NCCCNC(=O)c1cccc(F)c1)c1cccc(F)c1,3.2%
13,COc1ccccc1C1=N/C(=C\c2ccc([N+](=O)[O-])cc2)C(=O)O1,27.4%
14,O=C(CCCN1C(=O)/C(=C/c2ccccc2)SC1=S)Nc1nccs1,11.2%
15,COc1c(Cl)ccc(Cl)c1C(=O)NCCc1ccccc1,-18.4%
16,O=S(=O)(Nc1ccc(O)cc1)c1cc(Cl)ccc1Cl,-0.2%
17,Cc1ccc(C(=O)Nc2cccc(NC(=O)c3ccco3)c2)cc1C,60.4%
18,Cc1ccc(-n2ccc(N)c(C#N)c2=O)cc1,3.3%
19,CCOC(=O)c1c(NC(=S)NC(=O)/C=C/c2ccco2)sc(C)c1C,23.9%
20,NC(=O)c1ccc(Sc2nc3ccccc3s2)c([N+](=O)[O-])c1,1.4%
21,Cc1cc2nc(-c3cc(NC(=O)COc4ccc([N+](=O)[O-])cc4)ccc3O)oc2cc1C,0.2%
22,Cc1csc(-c2cc3ccc(O)c(CN4CC5(C)CC4CC(C)(C)C5)c3oc2=O)n1 (stereo not given),138%
23,Cc1cc(/C=N/N2C(=O)c3ccccc3C2=O)c(C)n1-c1ccccc1,11.4%
24,O=S(=O)(Nc1ccc(SC(F)F)cc1)c1cccc2cccnc12,1.7%
25,COc1ccc(N2C(=O)NC(=O)/C(=C/c3ccc(-c4ccccc4[N+](=O)[O-])o3)C2=O)cc1,-46.3%

row,Compound,displacement
1,COc1ccc(-c2cc(C(F)(F)F)n3nc(C(=O)NCc4ccco4)c(Cl)c3n2)cc1OC,-5.3%
2,CCOC(=O)c1conc1-c1ccc(SC)cc1,6.5%
3,COc1ccc(NC(=O)CN2C(=O)/C(=C/c3cccc(Br)c3)SC2=S)cc1,11.6%
4,COc1ccccc1NC(=O)c1c(NC(=O)Cc2ccccc2)sc2c1CCCCC2,9.3%
5,O=C(c1cccc([N+](=O)[O-])c1)c1ccc2c(c1)C(=O)N(c1ccccc1C(=O)O)C2=O,-2.7%
6,COc1cc(NC(=O)CCCOc2ccccc2)c(OC)cc1Cl,71.9%
7,N#C/C(=C\c1ccc(-c2ccc3c(c2)COC3=O)o1)c1nc2ccccc2[nH]1,58.6%
8,CCc1ccccc1N1C(=O)CC(Sc2nc(C)cc(C)n2)C1=O (stereo not given),10.8%
9,O=C(C1=C(O)C(=O)N(c2nncs2)C1c1cccc([N+](=O)[O-])c1)c1cccs1 (stereo not given),7.1%
10,O=[N+]([O-])c1ccc(N2CCN(S(=O)(=O)c3ccccc3)CC2)cc1NCCc1ccccc1,7.8%
11,COC(=O)c1c(C)oc2ccc(OCc3cccc(Br)c3)cc12,9.3%
12,CCN(CC)Cc1c(O)ccc2c(-c3ccccc3)cc(=O)oc12,-8.3%
13,CCOC(=O)COc1cc(Br)c(/C=c2\sc3nc4ccccc4n3c2=O)cc1OC,11.1%
14,COc1ccc(N2C(=O)NC(=O)/C(=C\c3cc(C)n(-c4ccc(N5CCOCC5)cc4)c3C)C2=O)cc1,15.9%
15,CC1(C)Nc2ccccc2N(Cc2ccc(Cl)c(Cl)c2)C1=O,-7.9%
16,O=C(N/N=C/c1ccc([N+](=O)[O-])o1)c1ccc(Cl)c(Cl)c1,19%
17,O=C1/C(=C\c2ccc3c(c2)OCO3)SC(=S)N1CCc1ccccc1,-2.3%
18,CCOC(=O)c1ccc(-c2ccc(/C=C3/SC(=S)N(CC)C3=O)o2)cc1,31%
19,CC(C)C(=O)NC(c1ccc(N(C)C)cc1)c1c(O)ccc2ccccc12 (stereo not given),6.4%
20,Nc1nonc1N=Cc1cc(Br)ccc1O,-12.8%
21,CCOc1ccc(C(=O)Nc2ccc3c4c(cccc24)CC3)cc1[N+](=O)[O-],14.7%
22,COc1cc(/C=C/c2cc(C(F)(F)F)[nH]c(=O)n2)ccc1O,44.6%
23,O=C(CCN1C(=O)/C(=C/c2cccs2)SC1=S)Nc1ccc(F)cc1,10.6%
24,COc1cc2c(NCc3ccco3)cc(O)c(CC(=O)Nc3ccc(Cl)cc3)c2cc1OC,13%
25,CCOc1cc(/C=C2\C(=O)NC(=O)N(c3cc(C)cc(C)c3)C2=O)cc(Cl)c1O,11.4%

row,Compound,displacement
1,O=c1oc2cc([N+](=O)[O-])ccc2nc1/C=C(\O)c1cccs1,94%
2,O=C(NC1CCCCC1)c1ccc(Cl)c(Cl)c1,3.3%
3,COC(=O)c1ccc(NC(=S)NC(=O)/C=C/c2ccc(Br)cc2)cc1,13.2%
4,O/N=C/c1cn(-c2ccccc2)nc1-c1ccc(Cl)cc1,-3.8%
5,N#C/C(=C\c1cn(CC(=O)Nc2ccccc2)c2ccccc12)C(=O)NCc1ccccc1,61.2%
6,Clc1ccc2nc(N/N=C/c3ccc4c(c3)OCO4)nc(-c3ccccc3)c2c1,83.7%
7,CC(C)CCn1c(=O)[nH]c2ccccc21,10.2%
8,COc1ccc(CCNC(=O)c2c(Cl)ccc(Cl)c2OC)cc1OC,57%
9,COc1ccc(NC(=O)CN(c2ccccc2Cl)S(C)(=O)=O)cc1OC,3.6%
10,Cc1cc(=O)oc2cc(OCc3ccc(F)cc3)c(Cl)cc12,16.8%
11,COc1cc(/C=C2\SC(=S)N(CC(=O)N3CCCc4ccccc43)C2=O)cc(OC)c1OC,91.5%
12,CN(C)c1ccc(/C=C2\SC(N3CCN(C4=NC(=O)/C(=C\c5ccc(N(C)C)cc5)S4)CC3)=NC2=O)cc1,-12.9%
13,CCOc1ccc(N(CC(=O)Nc2cccc3cccnc23)S(=O)(=O)c2ccccc2)cc1,-39.5%
14,C=CCN1C(=O)/C(=C\c2ccc(-c3ccc(F)c(Cl)c3)o2)SC1=S,39.4%
15,O=c1cc(=O)n(-c2ccccc2)c2ccccc12,-0.3%
16,O=C(Oc1cccc(/C=C2/SC(=S)N(c3ccccc3)C2=O)c1)c1ccco1,-17.2%
17,O=C(CSc1ccc(Cl)cc1)NCCc1ccc(F)cc1,-8.3%
18,Cc1ccc(C(=O)Nc2ccc(C(=O)O)cc2)cc1S(=O)(=O)NC1CCCCC1,-11.1%
19,COc1ccc(C2=C/C(=C\c3ccc(OC(C)=O)cc3)C(=O)O2)cc1,110%
20,O=C1NC(=S)N(c2ccccc2)C(=O)/C1=C/c1ccc(-c2ccc([N+](=O)[O-])cc2)o1,-1.5%
21,Cc1cc(/C=C2/NC(=S)NC2=O)c(C)n1-c1ccc(N2CCOCC2)cc1,-9%
22,CCN(CC)CCSc1nc(O)c(C2CCCCC2)c(=O)[nH]1,-6.4%
23,COc1ccc(CSCC(=O)O)cc1C(=O)O,-8.5%
24,COc1ccc(/C=C(\C#N)c2nc(-c3ccc(C)cc3)cs2)cc1,4.5%
25,CN(C)c1ccc(/C=C(/C#N)C(=O)Nc2cccc(Br)c2)cc1,53.8%
